Source: PubChem BioAssay (several laboratories)
Rows were chosen to be rich in hits. Some 10% of all compounds tested hit in one or more screens of this group.
PTEN del growth: growth suppression of PTEN-null HCT116, primary screen, cell-based, CellTiter-Glo | HCT116 PTEN-null viability, 60 h; hits give low values | 1.2% of 140,000 active | AID 827, 2007 | viability, % at 10 µM;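 active = viability at or below a set limit, 4 SD under the median of all tested compounds, cut at about 3.7% in these data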;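 also: PTEN knockout HCT116 line with beta catenin targeted HCT116 as companion control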
Insulin prom inh: inhibitors of insulin promoter-driven GFP, primary screen, imaging, TRM-6 cells (human fetal islet line), eGFP reporter, cell count | reporter expression induced with tamoxifen | inhibition, % at 2 µM | 0.9% of 130,000 active | AID 1273, 2008;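 active = inhibition above the mean plus 3 SD, with well images judged a real hit on visual review, cut at about 60% in these data, passing the limit was not always enough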
p97 inhibitor: inhibitors of human p97 ATPase, primary screen, biochemical; 0.42% of 220,000 active; recombinant p97 ATPase, Kinase-Glo ATP luminescence, 3 h; inhibition, % at 8 µM; Transitional endoplasmic reticulum ATPase (Homo sapiens), P55072; AID 1481, 2009; in the data active = inhibition above about 15%
Target sequence (P55072 whole entry, looked up): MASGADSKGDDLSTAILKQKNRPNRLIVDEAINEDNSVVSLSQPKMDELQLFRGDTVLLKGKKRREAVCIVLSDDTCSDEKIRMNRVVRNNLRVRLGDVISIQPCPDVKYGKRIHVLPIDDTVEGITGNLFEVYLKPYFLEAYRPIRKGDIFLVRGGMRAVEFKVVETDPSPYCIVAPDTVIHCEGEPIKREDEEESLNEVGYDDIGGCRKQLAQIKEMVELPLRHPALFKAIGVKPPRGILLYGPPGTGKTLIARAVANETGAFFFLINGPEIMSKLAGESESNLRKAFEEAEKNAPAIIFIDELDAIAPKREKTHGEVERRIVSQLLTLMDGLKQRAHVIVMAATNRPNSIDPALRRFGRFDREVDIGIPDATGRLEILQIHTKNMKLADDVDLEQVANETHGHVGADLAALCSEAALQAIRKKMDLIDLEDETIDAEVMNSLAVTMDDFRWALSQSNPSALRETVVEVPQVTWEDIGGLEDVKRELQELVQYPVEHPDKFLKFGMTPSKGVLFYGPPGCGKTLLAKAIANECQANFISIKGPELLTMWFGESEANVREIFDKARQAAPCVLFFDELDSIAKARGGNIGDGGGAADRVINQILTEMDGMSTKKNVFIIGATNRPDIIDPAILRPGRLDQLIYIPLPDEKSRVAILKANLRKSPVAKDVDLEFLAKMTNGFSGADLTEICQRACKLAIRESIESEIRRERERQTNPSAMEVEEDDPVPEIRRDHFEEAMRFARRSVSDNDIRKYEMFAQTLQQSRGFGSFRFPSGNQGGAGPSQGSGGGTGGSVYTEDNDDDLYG
Lmaj promast: Leishmania major promastigote growth inhibition, primary screen; 9% of 200,000 active; Leishmania major promastigotes, resazurin fluorescence viability; inhibition, % at 10 µM; in the data active = inhibition above about 50%;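 also: promastigotes grown with compound for 44 hours at 28 °C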
bCat KO growth: primary screen for growth suppressors in beta-catenin knockout HCT116 cells (colon tumor, human); HCT116 beta-catenin knockout viability, CellTiter-Glo, 60 h; hits give low values; 1.5% of 140,000 active; viability, % at 10 µM;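 active = viability at or under a set limit, the compound median less 4 SD, cut at about 6% in these data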
ROMK mod: ROMK potassium channel modulators, primary screen, cell-based, thallium flux, MLSMR library | ATP-sensitive inward rectifier potassium channel 1 (Homo sapiens), P48048 | Tet-inducible ROMK, thallium flux fluorescence; actives lie on both sides | B-score at 10 µM | 2% of 130,000 active | AID 1918, 2009;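 active = signal ratio slope over the read window, or its plate-corrected B-score, at least 3 SD from the plate mean, either direction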;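 also: B-score of the F/F0 ratio slope over 7 to 12 s after thallium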
Each line names hits and unclear results; the compound was inactive in the other large screens.

O=C(Nc1cccc(N2CCCC2)c1)c1cccs1	Lmaj promast 86
C#CCOCCOCCOCCNc1nc(N2CCN(C(=O)[C@H](CCC(=O)O)n3cc(C(N)CC(C)C)nn3)CC2)nc(N2CCN(C(=O)[C@H](Cc3ccc(O)cc3)n3cc(C(N)[C@H](C)CC)nn3)CC2)n1 (stereo partly specified)	none (no result: PTEN del growth, Insulin prom inh, bCat KO growth, ROMK mod)
O=C(OCc1ccccc1)N1CCCC1/C=C/CN1CCOCC1 (stereo unspecified)	Lmaj promast 82 (no result: PTEN del growth, Insulin prom inh, bCat KO growth)
CS(=O)(=O)N1CCN(c2ccc([N+](=O)[O-])c(NCc3ccc(Cl)cc3)c2)CC1	bCat KO growth 2.2 (no result: ROMK mod)
CC(Oc1ccc(Cl)cc1Cl)C(=O)Nc1ccncc1 (stereo unspecified)	none (no result: Insulin prom inh)
CCC(=O)OCCNc1cc(Sc2nc3ccccc3[nH]2)c2nonc2c1[N+](=O)[O-]	PTEN del growth 1.5, bCat KO growth 1.7 (no result: ROMK mod)
Cc1cc(C)cc(NC(=S)NC2CC3CCC(C2)N3Cc2ccco2)c1 (stereo unspecified)	Lmaj promast 90 (no result: Insulin prom inh, ROMK mod)
Cc1cccc2cc(CN(CCN(C)C)C(=S)NCc3ccco3)c(=O)[nH]c12	none (no result: Insulin prom inh, ROMK mod)
O=C(N/N=C/c1cccc([N+](=O)[O-])c1)C1CC(=O)N(c2ccc(Cl)cc2)C1 (stereo unspecified)	Lmaj promast 95 (no result: ROMK mod)
c1cncc(-c2nc(NCc3ccco3)c3ccccc3n2)c1	Lmaj promast 77 (no result: ROMK mod)
O=C(Nc1ccc(F)cc1)c1ccccc1NS(=O)(=O)N1CCCC1	none (no result: PTEN del growth, Insulin prom inh, bCat KO growth)
O=C(NC(=S)Nc1ccc2c(c1)OCO2)c1ccccc1	none (no result: ROMK mod)
COc1ccc(C2C(C#N)=C(N)N(c3ccccc3C#N)C3=C2C(=O)CCC3)cc1CN1CCCC1 (stereo unspecified)	none
Nc1c2c(nc3ccccc13)CCCC2	none (no result: ROMK mod)
O=C(O)C(Cc1ccccc1)N1C(=O)/C(=C/C=C/c2ccco2)SC1=S (stereo unspecified)	p97 inhibitor 27 (no result: PTEN del growth, Insulin prom inh, Lmaj promast, bCat KO growth, ROMK mod)
Cc1ccc(O)c(C(=O)CC(=O)c2cccc(F)c2)c1	Lmaj promast 60 (no result: ROMK mod)
Cc1nnc(SCC(=O)N(Cc2ccccc2)C(C)C)n1-c1ccccc1	none
c1ccc(-c2cn(-c3ccccc3)c3[n+]2CCS3)cc1	none (no result: PTEN del growth, bCat KO growth)
COCc1cc(=O)n2[nH]c(-c3cccc(Br)c3)cc2n1	Lmaj promast 100 (no result: Insulin prom inh)
CC1=CSC2=NC(=O)/C(=C\c3cccn3-c3ccc([N+](=O)[O-])cc3)C(=N)N12	Lmaj promast 60
O=C(NC1CCCC1)C(c1ccncc1)N(Cc1ccccc1)C(=O)Cc1cccs1 (stereo unspecified)	none (no result: ROMK mod)
CCC(=O)OCCNc1cc(Sc2nc3ccccc3s2)c2nonc2c1[N+](=O)[O-]	PTEN del growth 3.7, bCat KO growth 4.1
Cc1cccc2cc(CN(CCCN(C)C)C(=S)NCCc3ccccc3)c(=O)[nH]c12	Lmaj promast 64.7 (no result: PTEN del growth, Insulin prom inh, bCat KO growth)
NC(=NCCc1ccc(Cl)cc1)NS(=O)(=O)c1ccc(F)cc1	none (no result: Insulin prom inh)
CCCC(=O)NC(c1ccc(OC)c(OC)c1)c1c(O)ccc2ccccc12 (stereo unspecified)	Lmaj promast 100 (no result: ROMK mod)
COc1ccccc1C1CCCN1Cc1nc(-c2ccc(C)s2)oc1C (stereo unspecified)	none (no result: PTEN del growth, bCat KO growth)
COCCCNCCCCOc1ccccc1-c1ccccc1	Lmaj promast 98
O=C(CCc1nnc(CCc2ccccc2)o1)NC(c1cccnc1)C(F)(F)F (stereo unspecified)	none (no result: PTEN del growth, Insulin prom inh, Lmaj promast, bCat KO growth, ROMK mod)
CCCC(=O)Nc1cccc(S(=O)(=O)N(C)c2ccccc2)c1	Lmaj promast 67.4
CCc1nc(C)cn1S(=O)(=O)c1cc(C)c(OC)c(C)c1C	Lmaj promast 93 (no result: ROMK mod)
Cc1ccccc1C1C(C#N)=C2N=C(N)c3c(sc4c3CCCCC4)N2C2=C1C(=O)CC(C)(C)C2 (stereo unspecified)	Lmaj promast 62 (no result: Insulin prom inh)
Cc1ccc2nc(SC(C)C(=O)N3CCOCC3)[nH]c2c1 (stereo unspecified)	none (no result: PTEN del growth, Insulin prom inh, bCat KO growth)
COc1ccc(NC(=O)Nc2cc(C)ccc2OC(F)F)c(OC)c1	Lmaj promast 67 (no result: ROMK mod)
COC(=O)c1cccc(NC(=O)c2cccnc2C(=O)O)c1C	none (no result: PTEN del growth, Insulin prom inh, bCat KO growth)
O=C(O)CCC(=O)Nc1ccc(S(=O)(=O)N2CCCC2)cc1	none (no result: Insulin prom inh, ROMK mod)
CC(=O)c1ccc(Nc2cc(C)nc3ccc(C)cc23)cc1	Lmaj promast 84 (no result: PTEN del growth, Insulin prom inh, bCat KO growth)
CC(C)(C)C(=O)CSc1nc(N)cc(=O)[nH]1	none (no result: PTEN del growth, Insulin prom inh, bCat KO growth)
Cc1cc(Cl)cc(C)c1OCCCCN1CCOCC1	Lmaj promast 100
Cc1cc2ncn(C3CC(=O)N(Cc4ccc(N5CCCC5=O)cc4)C3=O)c2cc1C (stereo unspecified)	none (no result: Insulin prom inh, ROMK mod)
COCCNC(=O)C(c1ccc(F)cc1)N(C(=O)CCC(=O)Nc1nccs1)c1ccc(C)cc1 (stereo unspecified)	none (no result: PTEN del growth, Insulin prom inh, bCat KO growth)
Cc1cc(=O)oc2c1c(C)nn2-c1cccc(Cl)c1	none (no result: PTEN del growth, bCat KO growth)
CCCCNC(=O)CSc1nc2cc3c(cc2c(=O)n1CCC(=O)NCCc1ccc(OC)c(OC)c1)OCO3	Lmaj promast 52 (no result: PTEN del growth, bCat KO growth)
C=CCc1ccc(OCCCOc2ccc(C)cc2OC)c(OC)c1	none
O=C(Cn1c(NCCO)nc2ccccc21)NCC1CCCO1 (stereo unspecified)	none (no result: PTEN del growth, Insulin prom inh, bCat KO growth)
CN(C)c1nc(N/N=C\c2ccc(Cl)c([N+](=O)[O-])c2)nc(Nc2ccc(F)cc2)n1	Lmaj promast 97.4 (no result: PTEN del growth, bCat KO growth)
CN(C)Cc1nnnn1-c1ccccc1	none (no result: PTEN del growth, Insulin prom inh, Lmaj promast, bCat KO growth, ROMK mod)
O=C(O)CC1S/C(=N/N=C/C2CC=CCC2)NC1=O (stereo unspecified)	none (no result: PTEN del growth, bCat KO growth, ROMK mod)
CC(C)(C)c1ccc(OCC(=O)N/N=C/c2cc(Br)ccc2OC(=O)c2ccco2)cc1	Lmaj promast 94.4, bCat KO growth 4.8 (no result: Insulin prom inh)
CCOC(=O)c1c(C)[nH]c(C)c1C(=O)COC(=O)c1nc2nccc(C)n2n1	none (no result: PTEN del growth, bCat KO growth)
CCCC(=O)NCCc1nc2cc([N+](=O)[O-])ccc2n1C	none
Nc1cc2c(cc1C(=O)c1ccc(Cl)cc1)OCCO2	Insulin prom inh 76
CCOC(=O)C1=C(C)NC(=O)CC1c1cc(OC)c(OC)cc1Br (stereo unspecified)	none (no result: PTEN del growth, bCat KO growth)
O=C(NC1C/C(=N/O)c2cc3c(cc21)OCO3)C(F)(F)F (stereo unspecified)	none (no result: PTEN del growth, Insulin prom inh, bCat KO growth)
CCN1CCN(CCCNC(=O)c2cc3c(=O)[nH]c4ccccc4c3s2)CC1	none
CCOC(=O)C1=C(C)NC(=O)NC1c1ccoc1 (stereo unspecified)	none (no result: PTEN del growth, Insulin prom inh)
O=C(Nc1ccc(Cl)cc1F)C1CCN(S(=O)(=O)c2cccnc2)CC1	Lmaj promast 73
C#CCSc1nc(N)c2c(n1)OC(N)=C(C#N)C2c1cccnc1 (stereo unspecified)	Lmaj promast 76 (no result: PTEN del growth, bCat KO growth)
CC(C)(C)c1ccc(OCCN2CCCC2)cc1	Lmaj promast 97.5 (no result: ROMK mod)
O=C1NCCN/C1=C\C(=O)c1cccc(Br)c1	none (no result: PTEN del growth, Insulin prom inh, Lmaj promast, bCat KO growth, ROMK mod)
Nc1cc(=O)[nH]c(SCC(=O)Nc2ncc(C(F)(F)F)cc2Cl)n1	none (no result: PTEN del growth, bCat KO growth)
Cc1cc(NC(=O)c2ccccc2-c2ccccc2C(=O)O)no1	Insulin prom inh 64
